PubChem BioAssay (NCI)
About 83,000 compounds went through this panel and 20% of them were active in at least one assay; those are over-represented in the sample as a whole.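 Method: cells in 96-well plates; compound added at one concentration; 48 h incubation; percent growth measured; values under 10 scored active.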 Activity calls are given as the source filed them.

These compounds were tested on MDA-MB-468 breast (assay: NCI-60 one-dose screen, 48 h (100 = growth as untreated, 0 = no growth, -100 = all killed)). Conditions: 10 µM unless noted.

SMILES | growth
COC(=O)c1nc(-c2ccc(C)cc2)oc1N1CCOCC1 | 82.1% (inactive)
Cc1cc(Nc2nc(-c3ccc(F)cc3)nc3ccccc23)n[nH]1 | 58.2% (inactive)
O=C(Nc1ccccc1)P(=O)(O)c1ccccc1 | 94.3% (inactive)
COc1ccc(C(c2ccc(OCCN(C)C)cc2)c2cc3ccccc3c3ccccc23)cc1 (stereo not given) | 2.65% (active)
CS(=O)(=O)Nc1cc(-c2ccc3ncnc(Nc4cccc(Cl)c4F)c3c2)cnc1Cl | -18.4% (active)
C[C@]12CC[C@H](O)CC1=CC[C@@H]1[C@@H]2CC[C@]2(C)C(c3cccnc3)=CC[C@@H]12 | 15.2% (inactive)
O=c1oc2ccc([N+](=O)[O-])cc2cc1Br | 101% (inactive)
Cc1cccc2c3c(sc12)C(c1ccc(F)cc1)C(C#N)=C(N)O3 (stereo not given) | 24.3% (inactive)
CN(C)c1ccc(/C=N\Nc2cc(=O)[nH]c3ccc(Cl)cc23)cc1 | 107% (inactive)
Cc1cc(Oc2ccccc2)ccc1Nc1ncnc2ccc(-c3cnc(Cl)c(NS(C)(=O)=O)c3)cc12 | -18.9% (active)
CCN(CC)c1ccc(N=Nc2cc(Cl)ccc2Cl)c(NC(=O)CCC(=O)O)c1 | 107% (inactive)
CCCCOc1nc2ccc(Cl)cc2cc1/C=C/C(=O)/C=C/c1ccc(Cl)cc1 | 79.5% (inactive)
Cc1ccc(S(=O)(=O)NC(=O)NCCSSCCNC(=O)NS(=O)(=O)c2ccc(C)cc2)cc1 | 97.6% (inactive)
Cc1ccc(N=C2CSc3nnc(-c4csc5c4CCCC5)n3N2)cc1 | 17% (inactive)
CNC(=O)c1ccc(Nc2ncc(C(F)(F)F)c(NCc3nccnc3N(C)S(C)(=O)=O)n2)cc1 | -50.1% (active)
